Assay outcomes: PubChem, National Center for Advancing Translational Sciences (NCATS)
SW480 rereplic: inducers of DNA re-replication in SW480 colon cancer cells; SW480 DNA re-replication, Hoechst DNA content imaging, 48 h; Potency, µM (titrated, usually from 46.1 µM), hits mostly activators; 340,000 tested, 1.8% active; AID 624297; also: nearly all actives have a fitted effect of over 55% in size
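Image-based read-out: total Hoechst fluorescence of nuclei (405 nm excitation, 500-530 nm emission), with hits raising the fraction of high-intensity nuclei. SW480 colon cells incubated 48 hr with compounds at 37 C.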
HT1080-NT tox: kills 2HG-producing HT-1080-NT fibrosarcoma cells | HT-1080-NT fibrosarcoma viability, CellTiter-Glo ATP luminescence, 48 h | Potency, µM (top dose mostly 46.1 µM), hits mostly cytotoxic | 360,000 tested, 1.6% active | AID 686970;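 also: NT is the 2HG producing partner of a matched IDH1 knockdown line; nearly all actives have a fitted effect of over 55% in size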
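Read-out is CellTiter-Glo luminescence after 10 minutes at room temperature, following 48 hours' compound treatment of HT-1080-NT cells (750 cells/well, RPMI, 5% FBS, 37 degrees C).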
HT1080 IDH1KD tx: HT-1080 IDH1 knockdown cell toxicity (counter line); Potency, µM (series often up to 46.1 µM), most hits filed as cytotoxic; 360,000 tested, 2% active; AID 686971; HT-1080 IDH1 knockdown viability, ATP luminescence, 48 h
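Luminescent ATP read-out (CellTiter-Glo, 10 min at room temperature) after 48 h compound exposure at 37 °C gave viability of IDH1-knockdown HT-1080 cells. Activity was normalised to DMSO and cell-free wells, then fitted as concentration-response curves.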
MCF10A rerep: DNA re-replication induction in MCF 10a cells. MCF 10A DNA re-replication, Hoechst nuclear intensity, 48 h. AID 624296. Potency, µM (series often up to 46.1 µM), usual class: activators. 350,000 tested, 2.9% active; also: nearly all actives have a fitted effect of over 50% in size
KB-V1 cytotox: kills drug-selected multidrug resistant KB-V1 cells | AID 1347076 | Potency, µM (doses to about 46.1 µM), usual class: cytotoxic | KB-V1 MDR cells viability, CellTiter-Glo, 72 h | 400,000 tested, 3.4% active; also: nearly all actives have a fitted effect of over 60% in size
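KB-V1 MDR subline cells in DMEM (phenol-red free, 10% FBS) exposed to compounds in qHTS concentration series for 72 h at 37 degrees C. Viability read by CellTiter-Glo luminescence; concentration-effect curves fitted after normalization and correction.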
KB-3-1 tox: KB-3-1 parental cell cytotoxicity. KB-3-1 viability, CellTiter-Glo ATP luminescence, 72 h. Potency, µM (top dose mostly 46.1 µM), most hits filed as cytotoxic. AID 1347075. 400,000 tested, 1.4% active; also: nearly all actives have a fitted effect of over 60% in size
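Here the drug-naive KB-3-1 line serves as comparator for MDR sub-line selectivity; cells received compound titrations, 72 h at 37 °C, then CellTiter-Glo readout.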
Hits are given with their value; - = inactive; ? = inconclusive; . = not tested or not shown; ! = repeats disagree; [ ] = dose if it differs, or a comment. The list is not random: actives were taken first. Their share in the collection is about 8%. Calls follow the shape of the dose curve; as a rule, active = well fitted curve in the direction sought with a large enough effect; inconclusive = small, poorly fitted or top-dose-only effect, or another doubt; inactive = no such curve, though single readings can be large; an effect the other way counts as inactive or inconclusive.

SMILES	SW480 rereplic	HT1080-NT tox	HT1080 IDH1KD tx	MCF10A rerep	KB-V1 cytotox	KB-3-1 tox
CCN1CCN(CCCNC(=O)c2cc3c(s2)-c2ccccc2OC3)CC1	?	?	?	?	?	-
Nc1ccc(Oc2ccc([N+](=O)[O-])cc2[N+](=O)[O-])cc1	-	-	?	-	-	-
O=C(/C(=C/O)N=Nc1ccccc1)c1ccc(Cl)cc1	-	16.4µM	18.4µM	?	?	-
Cn1cccc1/C=C1\SC(=Nc2ccc(O)cc2)NC1=O	0.461µM	0.517µM	0.731µM	0.581µM	-	0.291µM
O=C(Nc1ccc(-c2cn3ccccc3n2)cc1)c1ccco1	-	?	?	-	10µM	-
CC(C)OCCCN(Cc1ccco1)C(=O)c1cc2c(s1)-c1ccccc1OC2	.	.	.	.	9.2µM	16µM
CCOC(=O)C(CC)(CC)C(=O)/C=C/c1ccc(Br)cc1	?	?	?	?	18µM	21µM
COc1cc(/C=C/c2ccc3cccc([N+](=O)[O-])c3n2)ccc1OCC(=O)O	-	-	-	-	-	-
COc1ccc(OC)c(-c2cc(-c3cccnc3)nc(N)c2C#N)c1	6.51µM	1.84µM	1.46µM	11.6µM	2.59µM	2.06µM
COCCN(CC(=O)Nc1cccc(C)c1C)C(=O)c1cc2c(s1)CCC2	-	-	-	-	7.3µM	-
Cc1ccccc1NC(=O)c1cccc(OCc2c(C)noc2C)c1	-	-	-	-	-	-
CC1(C)CC2(C)OC2C2(C1)N=NC(=Nc1ccccc1)O2 (stereo not given)	.	9.2µM	?	.	-	?
CN1CCN(c2sc(S(C)(=O)=O)nc2S(=O)(=O)c2ccc(Cl)cc2)CC1	-	-	-	-	?	?
CCN(CC)c1ccc(NC(=O)CN2CCN(S(=O)(=O)c3ccc(C(C)C)cc3)CC2)cc1	.	.	.	.	-	-
ClCc1nnc(-c2cc3c(s2)CCCC3)o1	-	?	?	?	?	?
Cc1ccc(-n2nc(C)c3c(C(=O)NCCc4ccccc4)cc(C)nc32)cc1	.	.	.	.	-	-
Cc1ccc2nc3n(c(=O)c2c1)-c1cc2ccccc2cc1C(=O)NC3Cc1ccc(O)cc1 (stereo not given)	.	9.2µM	13µM	.	-	?
COc1ccc(NS(=O)(=O)c2ccc3c(c2)n(C)c(=O)c(=O)n3C)cc1Cl	.	.	.	.	?	-
CCOC(=O)C1(C)NC(c2cccs2)C2C(=O)N(c3ccc(OC)cc3)C(=O)C21 (stereo not given)	?	-	-	18µM	-	-
COc1ccc(C(=O)/C=C/c2ccc(F)cc2)c(OC(=O)c2ccc([N+](=O)[O-])cc2)c1	?	?	?	?	?	-
COCCCNC(=O)CCC(=O)N1Cc2ccccc2Oc2ncccc21	.	.	.	.	-	-
O=C(Nc1nc(-c2ccc(Oc3ccccc3)cc2)cs1)C1=COCCO1	-	-	?	-	18µM	?
N#Cc1c(-c2ccc(F)cc2)cc(-c2ccccc2)nc1SCC(=O)NCC(=O)O	16.4µM	-	-	-	-	-
COCCn1c(N)c(C(=O)OCc2ccccc2)c2nc3ccccc3nc21	?	-	-	?	-	-
O=C(COc1ccc(Cl)cc1Cl)N1CCCCCC1	-	-	-	-	21µM	-
SMILES	SW480 rereplic	HT1080-NT tox	HT1080 IDH1KD tx	MCF10A rerep	KB-V1 cytotox	KB-3-1 tox
COc1ccc(N(C(=O)c2cccc(C)c2)S(=O)(=O)c2ccc3c(c2)n(C)c(=O)n3C)cc1	.	.	.	.	-	-
Cc1ccc(C)c(N2CCN(C(=O)Nc3cn(CC(C)C)c(=O)c4ccccc34)CC2)c1	.	.	.	.	-	?
Cc1ccc(-n2ncc3c(=O)n(CC(=O)N4CCN(C(=O)c5ccco5)CC4)cnc32)cc1	-	-	-	-	12µM	-
CN1CCN(C(=O)C[C@@H]2C=C[C@H](NS(=O)(=O)c3cccc(F)c3)[C@@H](CO)O2)CC1	.	-	-	.	-	-
Cc1ccc(OCC(=O)N(Cc2ccc(N(C)C)cc2)C2CCS(=O)(=O)C2)cc1 (stereo not given)	-	-	-	-	-	-
CCn1c(/C=C/c2cc(Br)ccc2O)nc2ccccc2c1=O	?	-	-	16.4µM	-	?
CCc1ccc(/C=C(/C#N)c2nc(-c3ccc(C)cc3)cs2)cc1	.	.	.	.	?	-
C=CCOC(=O)/C(=C/c1cccc2ccccc12)NC(=O)c1ccccc1	-	-	-	-	8.2µM	-
CC1=CC(C)(C)N2C(=O)C(=O)c3cc(OC(=O)c4ccco4)cc1c32	1.3µM	2.3µM	16µM	?	?	?
CCOc1ccc(C(NC(=O)CC)c2c(O)ccc3ccccc23)cc1 (stereo not given)	9.2µM	?	?	?	-	?
CCCN(Cc1nnc(-c2cccs2)o1)C(=O)c1cccc(S(=O)(=O)N2CCOCC2)c1	-	-	-	-	23.1µM	-
Cc1ccccc1-c1cc2nccc(-c3cc(Cl)ccc3O)n2n1	.	.	.	.	-	-
CCc1ccc(/C=C/C(=O)c2ccc(S(=O)(=O)N(C)C)cc2)cc1	?	-	-	-	20.6µM	-
CC(C)CNS(=O)(=O)c1ccc(CCC(=O)O)cc1	-	-	-	-	-	-
CCCCCCCCNC(=O)/C(C#N)=C/c1ccccc1[N+](=O)[O-]	-	-	-	?	16.4µM	?
O=C(CSCc1nc2ccccc2[nH]1)N1CCN(c2cccc(Cl)c2)CC1	?	-	-	-	20.6µM	?
O=C1[C@@H]2CSC(c3ccc(F)cc3)N2C(=O)N1c1ccc(Cl)cc1 (stereo not given in full)	.	.	.	.	-	-
CCN(CC)CCC(=O)Nc1cccc2c1C(=O)c1ccccc1C2=O	?	18.4µM	14.6µM	-	18.4µM	?
COCCNC(=O)Cn1cnc([N+](=O)[O-])n1	-	-	-	-	-	-
O=C(CN(Cc1ccccc1)S(=O)(=O)c1ccccc1)N/N=C/c1ccc2c(c1)OCO2	-	?	?	-	-	-
COc1ccc(C(=O)CSc2nnc(CCc3ccccc3)n2-c2ccccc2)cc1	-	-	-	7.31µM	9.2µM	-
O=c1[nH]c(SCc2cccc(F)c2)nc2c1CCCC2	-	-	-	-	15µM	-
O=C(CCSc1nnc(-c2ccco2)o1)Nc1ccc(F)cc1	-	-	-	-	-	-
CC1=NN(c2ccc(Cl)cc2)C(=O)C1C(c1ccccc1O)c1c(C)[nH]n(-c2ccc(Cl)cc2)c1=O (stereo not given)	-	23µM	?	?	?	-
O=C(NC(=S)Nc1ccccc1N1CCCCC1)c1ccc(-c2cccc([N+](=O)[O-])c2)o1	-	-	-	-	-	-
